D2 antag – antagonists of human D2 dopamine receptor. inhibition, % at 10 µM. AID 485344. P14416. HEK293 TREx D2 cells, calcium flux, dopamine EC80. 340,000 compounds, 2% hits; in the data active means inhibition above about 30%; inactive means below that, where a call was filed
Target sequence (P14416 whole entry, looked up): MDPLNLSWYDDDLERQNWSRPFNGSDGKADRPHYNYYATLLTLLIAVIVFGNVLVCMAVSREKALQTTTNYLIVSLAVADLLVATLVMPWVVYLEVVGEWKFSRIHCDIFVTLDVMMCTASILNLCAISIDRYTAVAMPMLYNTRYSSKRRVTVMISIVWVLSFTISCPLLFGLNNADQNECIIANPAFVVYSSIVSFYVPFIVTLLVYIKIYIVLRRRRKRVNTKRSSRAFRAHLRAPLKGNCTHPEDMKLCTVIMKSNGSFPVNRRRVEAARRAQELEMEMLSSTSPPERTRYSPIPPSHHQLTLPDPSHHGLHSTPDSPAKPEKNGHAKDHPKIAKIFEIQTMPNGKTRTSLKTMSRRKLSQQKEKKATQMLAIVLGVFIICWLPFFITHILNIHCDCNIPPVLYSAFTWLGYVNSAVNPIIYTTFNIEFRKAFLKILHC
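In this primary screen, negative modulation is detected by tracking calcium flux after an EC80 dopamine challenge in inducible HEK293 T-REx D2 cells preexposed to test compound for 180 s.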
D2 PAM-1 – human D2 receptor positive allosteric modulation; 360,000 compounds, 0.23% hits; P14416; AID 624464; potentiation, % (test concentration not listed); DiscoveRx D2 beta-arrestin cells, luminescence, 90 min; 100% = 57 uM dopamine signal; in the data active means potentiation above about 50%
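D2 cells co-treated with compound plus 50 nM dopamine (EC20) for 90 min at 37 deg C to detect potentiation. Beta-arrestin recruitment was read as enzyme-fragment luminescence after 1 h at ambient temperature. Full response was set by 57 uM dopamine.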
D2 PAM-2 – positively modulates the human D2 dopamine receptor allosterically; P14416; HEK293 T-REx D2, calcium flux, EC20 dopamine potentiation; potentiation, % at 10 µM; 340,000 compounds, 0.34% hits;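 active means potentiation over 3 SD above the plate norm, cut at about 30% in these data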
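Primary screen. Calcium kinetics in induced HEK293 T-REx D2 cells: compound pre-addition 180 s, EC20 dopamine, 180 s more.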
D2 ag-1 – agonists of human D2 dopamine receptor; P14416; HEK293 T-REx D2 cells, calcium flux agonist mode; activation, % at 2 µM; 340,000 compounds, 0.53% hits;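 active means activation over 3 SD above normal in the single-dose calcium agonist read, cut at about 30% in these data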
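Calcium-flux readout, 1 cycle/sec over 180 s following compound pin transfer, in inducible HEK293 Trex D2 cells (force-coupled); dopamine controls included. Positive calcium responses during this window marked compounds as potential agonists.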
D2 ag-2 – human D2 receptor agonism in beta-arrestin assay; P14416; DiscoveRx PathHunter D2 beta-arrestin, luminescence, 90 min; 100% = 57 uM dopamine signal; activation, % (concentration not given with the values); 360,000 compounds, 0.084% hits; in the data active means activation above about 40%
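DiscoveRx PathHunter D2 beta-arrestin cells (2,100/well) attached overnight, then compound-stimulated 90 min at 37 C in HBSS/10 mM HEPES/0.1% Tween-20 buffer; beta-galactosidase complementation read by luminescence after 1 h at ambient temperature. Dopamine 57 uM final (EC100) as control.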
A number is an active result; - = inactive; . = no result shown. Only some compounds are listed: those with a hit (about 2.4% of all), similar ones and a draw of the others.

SMILES	D2 antag	D2 PAM-1	D2 PAM-2	D2 ag-1	D2 ag-2
O=C(NNC(=O)c1ccc(F)cc1F)c1ccc2c(c1)OCO2	37	-	-	-	-
COc1ccc(NC(=O)c2ccc3ccccc3c2)cc1	-	-	-	-	-
COCCNC(=S)NC1CC2CCC(C1)N2Cc1ccccc1 (centres undefined)	-	-	-	-	-
Cc1cc(NC(=O)CCCSc2nc(-c3ccco3)cc(C(F)(F)F)n2)n(-c2ccccc2)n1	-	-	33.5	-	-
O=C(Nc1ccc(N2CCOCC2)cc1)c1ccc(Br)o1	71	-	-	-	-
CCOc1ccc2nc(NC(=O)c3nc(SCc4ccc(C)cc4)ncc3Cl)sc2c1	.	.	-	.	.
Nc1nc(CN2CCN(Cc3ccccc3)CC2)nc(N2CCCc3ccccc32)n1	63	-	-	-	-
CCOC(=O)c1ccc(NS(=O)(=O)c2c(C)[nH]c(C)c2C(=O)N2CCCCC2)cc1	69	-	-	-	-
COc1ccc(CNC(=O)Cn2c(=O)nc(-c3ccccc3F)c3cc(Cl)ccc32)cc1	.	.	-	-	.
CCc1cccc(C)c1NC(=O)CSc1nc2ccccc2nc1Cc1ccccc1	.	.	-	-	.
O=C(NC1CCN(Cc2ccccc2)CC1)c1cn(-c2ccccc2)nc1-c1cccnc1	74.7	-	-	-	-
COc1cc(/C=C2\CC/C(=C\c3cc(OC)c(O)c(OC)c3)C2=O)cc(OC)c1O	-	-	-	-	-

Screens: PubChem BioAssay, National Center for Advancing Translational Sciences (NCATS)
